According to PubChem BioAssay (NCI):
About 79,000 compounds went through this panel and 15% of them were active in at least one assay; those are over-represented in the sample as a whole. Unmarked numbers belong to inactive results. Activity calls are given as the source filed them. Rule as the data show it: active = growth inhibition above about 70%; inactive = the rest.

Assay: NCI Yeast Anticancer Drug Screen. Data for the wt1 strain (AID 149);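 also: 0% = growth of vehicle-treated wt1 cultures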
Settings: S. cerevisiae wt1 strain (SPY 50644) growth inhibition, hits give high values
Procedure: Growth inhibition of yeast strains with defined genetic alterations is measured as a screen for potential anti-cancer activity. Selected strains with alterations in DNA damage repair or cell cycle control were exposed to compounds and growth inhibition was measured relative to vehicle treated controls. The strain used in this assay is wt1

| Structure (SMILES) | growth inhibition (at 1.2 µM) [%] | growth inhibition (at 3.7 µM) [%] | growth inhibition (at 11.0 µM) | growth inhibition (at 33.0 µM) | growth inhibition (at 100.0 µM) |
| --- | --- | --- | --- | --- | --- |
| CC(=O)/C=C/c1cc([N+](=O)[O-])ccc1O | -12 | -33 | -2% | 66% | 97% (active) |
| Oc1ccc(C2(c3ccc(O)cc3)CCCC2)cc1 | -41 | -21 | 10% | 98% (active) | 98% (active) |
| O=C1Oc2ccccc2C(=O)/C1=C/N1C(=O)N/C(=C\c2ccccc2Br)C1=O | 4 | 7 | 8% | 18% | 55% |
| O=[N+]([O-])c1cccc2nc3ccccc3c(NCCCN3CCCCC3)c12 | 3 | 13 | 80% (active) | 96% (active) | 97% (active) |
| Cc1oc2ccccc2c(=O)c1Cn1nnc2ccccc21 | -2 | -1 | -2% | -6% | 6% |
| O=NC1c2cccc3cccc(c23)C1N=O (stereo not given) | 3 | 3 | 20% | 38% | 69% |
| O=C1C=CC(=Nc2cccc3c2-c2ccccc2C3=O)O1 | -2 | 8 | 42% | 99% (active) | 99% (active) |
| NC(=O)NC1C(c2ccccc2)=C1c1ccccc1 | -2 | 12 | 26% | 26% | 27% |
